The whole screen tested about 1,200 compounds, of which about 110 (9.2%) were called active. Another 8% or so got no clear call; they are omitted.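 The calls were made as follows: active = pathway reporter half-maximal dose under half the control reporter's, or control reporter unaffected while pathway reporter is inhibited; inconclusive = either signal flat at 30 to 70% inhibition or poorly fitted; inactive = the rest.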 Not all results are given here. Entries that show only a call come without a potency. Potency and affinity values are given separately.
assay: TES1-eGFP NF-kB reporter inhibition versus Tet-On dsRED, dose response, selectivity assay for LMP1 NF-kB inhibitor project, imaging, HEK293T, dual-color eGFP/dsRED, cherry-picks (AID 588398); settings: 48 h; HEK293T Tet-On dsRED counter-screen channel, at 19.5 µM (top of the series)

Row | SMILES | outcome
1 | CC1Cc2ccccc2N1c1ncnc(N)c1[N+](=O)[O-] (centres undefined) | inactive
2 | CCCn1c(C)cc(C(=O)CN2C(=O)c3ccccc3S2(=O)=O)c1C | inactive
3 | COc1cccc(/C=N/Nc2nccnc2Cl)c1O | inactive
4 | COc1ccc(/C=C2\N=C(C)OC2=O)cc1[N+](=O)[O-] | inactive
5 | CCN1CCN(Cc2ccc(NC(=O)c3ccc(C)c(NC(=O)c4cccc(-c5cn[nH]c(=O)c5)c4)c3)cc2C(F)(F)F)CC1 | inactive
6 | Cc1cc(N)nc(=O)n1C1CC(O)C(CO)O1 (centres undefined) | inactive
7 | N/C(=N\OC(=O)c1cccc(Br)c1)c1ccccn1 | inactive
8 | COc1cc(C=C2CCCC(=Cc3ccc(OCC4CO4)c(OC)c3)C2=O)ccc1OCC1CO1 (centres undefined) | inactive
9 | CS(=O)(=O)Nc1ccc(C2=NN(S(C)(=O)=O)C(c3ccccc3)C2)cc1 (centres undefined) | inactive
10 | CCSc1nnc(NC(=O)CCn2c(=O)oc3ccccc32)s1 | inactive
11 | c1nc(NCc2ccc3c(c2)OCO3)c2cc(-c3ccoc3)ccc2n1 | inactive
12 | COc1ccc(N2C3=[N+](CC2(C)O)c2ccccc2CC3)cc1 (centres undefined) | inactive
13 | c1ccc(-n2nnc3c(N4CCOCC4)ncnc32)cc1 | inactive
14 | O=C(NCc1ccco1)C1CC(=O)N(c2cccc(Cl)c2)C1 (centres undefined) | inactive
15 | COCCn1c(SCC(=O)NCc2ccco2)nnc1-c1c[nH]c2ccccc12 | inactive
16 | O=C1CCC(C(=O)N2CCCCCC2)CN1CCc1ccc(Cl)cc1 (centres undefined) | inactive
17 | COc1ccc(NC(=O)/C(C#N)=C/c2cc(C)n(-c3ccc(N4CCOCC4)c([N+](=O)[O-])c3)c2C)cc1 | inactive
18 | CCOC(=O)c1cc(-c2ccccc2)n(CC(=O)Nc2cccc(OC)c2)c1C | inactive
19 | CCOC(=O)c1nc(NCc2ccccc2F)c2ccccc2n1 | inactive
20 | COc1cc(/C=N/NC(=O)c2cc(C34CC5CC(CC(C5)C3)C4)[nH]n2)ccc1O | inactive
21 | COc1cc(/C=C2\SC(=S)N(NC(=O)c3ccncc3)C2=O)ccc1O | inactive
22 | CCOC(=O)c1cn2nc(N3CCCC3)ccc2n1 | inactive
23 | COc1ccc2[nH]c(-c3ccc(C)cc3)cc(=O)c2c1 | inactive

Row | SMILES | outcome
24 | Cc1ccc(C(=O)Nc2nnc(SCC(=O)N3CCCc4ccccc43)s2)cc1 | inactive
25 | O=C(C1CC1)N1N=C(c2ccc(Br)cc2)CC1(O)C(F)(F)F (centres undefined) | inactive
26 | COc1ccccc1C(=O)Nc1c[nH]c(=O)[nH]c1=O | inactive
27 | COc1ccccc1OCc1ccc(C(=O)c2ccccc2)cc1 | inactive
28 | COc1ccc(-c2csc(Nc3cccc(C)n3)n2)cc1OC | inactive
29 | CS(=O)(=O)c1ccc(Sc2nc3ccccc3s2)c([N+](=O)[O-])c1 | inactive
30 | O=C(Nc1ncc(Br)s1)C(Cc1ccccc1)n1cccc1 (centres undefined) | inactive
31 | CCOc1ccccc1C(=O)NC1CC2CCCC(C1)N2Cc1nnnn1Cc1ccco1 (centres undefined) | inactive
32 | O=c1cc(C2CCCCC2)[nH]c(=O)[nH]1 | inactive
33 | Cc1ccc(-c2nc3cccnc3o2)cc1NC(=O)COc1ccc(C(C)(C)C)cc1 | inactive
34 | CNC(=S)N1N=C(c2cccs2)CC1c1ccc(F)cc1 (centres undefined) | inactive
35 | Oc1ccc(C=NNC(=S)Nc2ccccc2)nc1 | inactive
36 | S=C(N/N=C/c1ccc2ncccc2c1)Nc1cccnc1 | inactive
37 | Cn1cc(S(=O)(=O)N2CCN(C(=O)c3ccco3)CC2)c(=O)n(C)c1=O | inactive
38 | Cn1cccc1C(=O)OCC(=O)Nc1ccc2c(c1)OCO2 | inactive
39 | Cc1cc(C)nc(SCC(=O)OCN2C(=O)c3ccccc3C2=O)n1 | inactive
40 | O=C(Nc1ccc(N2CCOCC2)cc1)c1cnccn1 | inactive
41 | Cc1ccccc1C(=O)N1CCN(c2ccc(NC(=O)c3ccco3)cc2Cl)CC1 | inactive
42 | O=C(CCCOc1ccccc1)N1CCN(c2ccccc2)CC1 | inactive
43 | N#CC(C#N)c1ccnc2ccccc12 | inactive
44 | COc1ccc(NC(=O)C[C@H]2C(=O)N(CCc3ccccc3)C[C@@H]2c2ccc(OC)cc2)cc1 | inactive
45 | COc1cc(OC)cc(-c2c(C#Cc3ccsc3)c3cc(-c4cc(OC)c(OC)c(OC)c4)ccc3n2C)c1 | inactive
46 | COc1cccc(N=Nc2ccc(O)c3ncccc23)c1 | inactive

Row | SMILES | outcome
47 | COc1cccc(C2Nc3ccc4ccccc4c3C3=C2C(=O)CC(C)(C)C3)c1OCC(=O)O (centres undefined) | inactive
48 | COc1ccc(-n2c(C)c([N+](=O)[O-])c3ccc(O)c(CN(C)C)c32)cc1 | inactive
49 | COc1ccc(/C=C2\SC(=O)N(CCCC(=O)Nc3ccc(C(=O)O)cc3)C2=O)cc1 | inactive
50 | Cc1ccc(C(=O)Nc2ccc3c(c2)OCCO3)c(Cl)c1 | inactive
51 | CCc1nc(SCC(=O)c2ccc3c(c2)OCCO3)c2ccccc2n1 | inactive
52 | Cc1ccc(C(=O)Nc2ccc3c(c2)OCCO3)cc1 | inactive
53 | O=C(Nc1ccc2c(c1)OCCO2)c1ccccn1 | inactive
54 | O=C(CCCN1C(=O)[C@H]2CC=CC[C@H]2C1=O)NCc1nc(-c2ccc(Cl)cc2)no1 | inactive
55 | CC1(C)CC(=O)C(CC2=C(O)CC(C)(C)CC2=O)=C(O)C1 | inactive
56 | CC(C)CC1C(=O)N(Cc2cn(CC3CCCCC3)nn2)CCS(=O)(=O)N1Cc1ccc(-c2ccc(F)nc2)cc1 (centres undefined) | inactive
57 | Cc1cc(=O)[nH]c(N=N/C(=N/Nc2ccccc2C)c2ccccc2)n1 | inactive
58 | COC(=O)c1ccccc1NC(=O)CSc1nnnn1C | inactive
59 | COc1ccc(S(=O)(=O)NCC(c2cccnc2)N2CCN(c3ccc(F)cc3)CC2)cc1C (centres undefined) | inactive
60 | O=C(CCNc1cccc(F)c1)c1cc2ccccc2o1 | inactive
61 | NC(=O)c1sc2nccc(Nc3ccccc3)c2c1N | inactive
62 | Cc1nn(-c2ccccc2)c(Cl)c1C1C(C#N)=C(N)Oc2n[nH]c(C)c21 (centres undefined) | inactive
63 | O=S(=O)(c1ccc2c(c1)C(=NO)c1cc(S(=O)(=O)N3CCCCC3)ccc1-2)N1CCCCC1 | inactive
64 | COc1ccc(S(=O)(=O)N2CCOCC2)cc1NC(=O)COC(=O)CCS(=O)(=O)c1ccc(C)cc1 | inactive
65 | Oc1ccc2ccccc2c1N=Nc1ccccn1 | inactive
66 | c1ccc(C(=NNc2nc3ccccc3s2)c2ccccn2)cc1 | inactive
67 | CCOC(=O)c1sc(NC(=O)CNCc2ccccn2)c(C(=O)OCC)c1C | inactive
68 | Oc1c(N=NC(=S)Nc2ccccc2F)c2ccccc2n1Cc1ccccc1 | inactive
69 | COc1ccc(OCc2cccc(C(=O)NN)c2)cc1 | inactive

— PubChem BioAssay AID588398 (Broad Institute, 2011)
